# Source: PubChem BioAssay (EPA / NIEHS)
# “And” between values parts separate entries of the source, which are not always exact repeats. Equal entries are not always repeated. The source made the active and inactive calls. Rule for the calls: active = hit-call score of the fitted dose curve at least 0.9, where 1 is the maximum; inactive = score below 0.9.
# Assay: BSK_BF4T_SRB: Viability Assessment in the BioMAP Diversity Plus: BF4T Assay (AID 2284274);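 for AC50: total cell protein by sulforhodamine B staining as a cytotoxicity measure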
# Conditions: primary human bronchial epithelial cells with fibroblasts
# Summary of the method: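 Cytotoxicity measured as total protein: cells fixed with 10% TCA, stained with 0.1% SRB, read at 560 nm. Bronchial epithelial/dermal fibroblast co-culture, 24 h after dosing, with positive-direction fitting relative to DMSO.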
Compound,outcome,AC50
O=C(O)CCC(F)(F)C(F)(F)C(F)(F)C(F)(F)C(F)(F)C(F)(F)F,inactive,
O=C(CC(=O)C(F)(F)C(F)(F)C(F)(F)F)c1cccs1,,23.9 µM (active) and 26.7 µM (active)
O=S(=O)(O)C(F)(F)C(F)(F)C(F)(F)C(F)(F)C(F)(F)C(F)(F)C(F)(F)C(F)(F)C(F)(F)C(F)(F)F,inactive,
O=P(O)(O)CCC(F)(F)C(F)(F)C(F)(F)C(F)(F)C(F)(F)C(F)(F)F,inactive,
O=P(O)(O)CCC(F)(F)C(F)(F)C(F)(F)C(F)(F)C(F)(F)C(F)(F)C(F)(F)C(F)(F)F,inactive,
O=C(O)C(F)(F)OC(F)(F)C(F)(F)OC(F)(F)C(F)(F)OC(F)(F)C(F)(F)C(F)(F)C(F)(F)F,inactive,
C=CC(=O)OCCC(F)(F)C(F)(F)C(F)(F)C(F)(F)C(F)(F)C(F)(F)C(F)(F)C(F)(F)F,inactive,
CN(CCO)S(=O)(=O)C(F)(F)C(F)(F)C(F)(F)C(F)(F)C(F)(F)C(F)(F)C(F)(F)C(F)(F)F,inactive,
CN(Cc1cnc2nc(N)nc(N)c2n1)c1ccc(C(=O)N[C@@H](CCC(=O)O)C(=O)O)cc1,inactive,
OCC(F)(F)C(F)(F)C(F)(F)C(F)(F)C(F)(F)C(F)(F)C(F)(F)C(F)(F)C(F)(F)C(F)(F)C(F)(F)F,inactive,
O=C(O)CCC(F)(F)C(F)(F)C(F)(F)C(F)(F)C(F)(F)F,inactive,
